Measurements from the OligoGym collection.

Each sequence was assayed against GIP (assay: pooled miR-30 sensor sort-seq; sequence = guide strand). Conditions: shRNA.
Note: reference of the scale not given here.

| Sequence | sensor-assay potency score (higher = more potent) |
| --- | --- |
| TTGTTGGTGAATCTTGTCCATG | -1.48 |
| TAGCATGAGATCCAACAGGCAG | -0.668 |
| AAAGTCTTGTTGGTGAATCTTG | -0.684 |
| TGATGTTGTGTTTCCAGTCATT | -1.13 |
| TTGTCCATGGCAATACTGTAGT | -0.964 |

These sequences were tested against GJB7 in the same assay as above. Conditions: shRNA.

| Sequence | sensor-assay potency score (higher = more potent) |
| --- | --- |
| TACAGTATAGTACATAGTGAAT | -1.64 |
| TCTGACTCTAGAGTGACCCTTT | 0.802 |
| TAGAGTTTCTTTCTGTGCCTTT | 0.0219 |
| TATACTAGTAAATTATAGGCGA | -0.424 |
| TTCAACACAATACACAAGCATG | -0.84 |
| TTACAGTATAGTACATAGTGAA | -0.477 |
| TAGTACACATTTTACTATCTGT | -0.554 |
| TATTCTAAAACAACTAATGTTA | -0.542 |
| TATTTTTGGAGACAGCACTTAA | -0.911 |
| TTTGTCTTCCAACTCAGCTTAG | -1.04 |
| TTGTGTGTCACAGAGTAGCTTT | -0.222 |

The sequences below were run against GKN1 in the same assay as above. Conditions: shRNA.

| Sequence | sensor-assay potency score (higher = more potent) |
| --- | --- |
| TTGTTGTCATCATTGACGTTGA | -0.288 |
| ATTGTTGACACTCACTGACTGC | -0.392 |
| TGATATTATAGTTAGCTAGGGC | -0.211 |
| ATCCATAGTACACTGGTCGTGT | 0.399 |
| TTGTGAACTTCATCTTGTCTTC | -0.21 |
| TGGTCGTGTAGCACGTTCCTGA | -0.625 |
| TTCATTGTTGACACTCACTGAC | 0.268 |
| TACACTGGTCGTGTAGCACGTT | -0.157 |
| TTTGTGCACAATGCATGTCTTC | -0.893 |
| TTCTTTTGAAAGAGTCTGGTTG | 0.101 |
| TTTTCTGCACAGCATATTCAGA | -0.973 |

The sequences below were run against GKN2 in the same assay as above. Conditions: shRNA.

| Sequence | sensor-assay potency score (higher = more potent) |
| --- | --- |
| TTTATAGTCAAAAATTGTGGTA | -0.623 |
| TTATAGTCAAAAATTGTGGTAG | 0.587 |
| TGACTTTTGAGTGTAAACCAAG | -1.39 |
| TAGAAGAGCATGATCCTGCATG | -0.328 |
| TTAATTTGACTTTTGAGTGTAA | 0.33 |
| TGGTAGAAGAGCATGATCCTGC | -0.134 |
| TATTTTCTGACTGAATCTCAAA | -1.16 |

What follows are sequences tested against GLA in the same assay as above. Conditions: shRNA.

| Sequence | sensor-assay potency score (higher = more potent) |
| --- | --- |
| TTTATCATAGCTACAGCCCAGG | -0.597 |
| TTATGTGACTTCTTAACCTTGA | 0.747 |
| TTTATTTCCAACATCTGCATAA | -0.987 |
| AACTGTCACAGTAACAACCATC | -1.1 |
| ATACTCTTTATACTTTTCCAGG | -1.52 |
| TTTTATTTCCAACATCTGCATA | -1.26 |
